The term inhibition denotes the change of the read-out against control, counted positive when it falls.

In the experiment the target is Solute carrier family 2, facilitated glucose transporter member 1 (Homo sapiens) (UniProt P11166). Briefly: ST_JUDE_LEISH: Cytotoxicity at 2uM final concentration against transgenic Leishmania Mexicana promastigotes LmGLUT1 that are glucose transport deficient and complemented with the human glucose transporter GLUT1. Activity is measured by DNA content using SYBR green in vitro. The format is functional.
Solute carrier family 2, facilitated glucose transporter member 1 (Homo sapiens), sequence (P11166 whole entry): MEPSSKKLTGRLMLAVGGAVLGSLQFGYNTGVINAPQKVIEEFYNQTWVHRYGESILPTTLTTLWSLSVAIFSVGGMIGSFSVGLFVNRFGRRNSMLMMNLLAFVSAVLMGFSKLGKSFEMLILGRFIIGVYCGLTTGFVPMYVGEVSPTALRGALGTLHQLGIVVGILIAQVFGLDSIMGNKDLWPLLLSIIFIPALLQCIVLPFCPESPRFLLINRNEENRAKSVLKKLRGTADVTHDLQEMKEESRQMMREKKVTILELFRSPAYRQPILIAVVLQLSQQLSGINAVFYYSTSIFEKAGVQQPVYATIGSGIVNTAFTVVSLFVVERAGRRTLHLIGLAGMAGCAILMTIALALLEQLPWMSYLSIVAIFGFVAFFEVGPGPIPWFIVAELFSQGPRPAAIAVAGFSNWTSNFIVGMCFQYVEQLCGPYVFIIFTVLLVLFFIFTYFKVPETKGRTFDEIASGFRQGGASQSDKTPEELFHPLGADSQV
For `ON=C1CCc2cc(-c3[nH]c(-c4cccc(OCCNCc5ccc(F)cc5)c4)nc3-c3ccncc3)ccc21`, the inhibition amounted to 16.7%.

As to `CC(C)[C@H](NC(=O)c1ccc(O)c(-c2ccc(Cl)c(Cl)c2)c1)C(=O)NCCN1CCCCC1`, the inhibition was -0.08%.

In the case of `Cc1cc(N)c2cc(NC(=O)c3cccc4ccccc34)ccc2n1`, the inhibition was 0.77%.

Consider `CC1(C)C2C=C(CN3CCC(NC(=O)Nc4ccc(Cl)c(Cl)c4)CC3)C1CC2` (stereo not given), for which the inhibition came out at 8.89%.

In the case of `O=C(Nc1ccc(OC2CCN(Cc3ccc(F)cc3)C2)c(Cl)c1)c1ccsc1` (stereo not given), the inhibition turned out to be 4.02%.

`CCOC(=O)c1c(-c2ccccc2)nc2c(sc3ccccc32)c1O`: the inhibition was found to be 5.5%.

Turning to `C=CCOC(=O)N1CCC(CNCc2ccc(-c3cccc(-c4nc5cccc(C)c5[nH]4)c3)cc2)C1` (stereo not given), the inhibition is -0.46%.

As to `CC1(C)N=C(N)N=C(N)N1OCCCCON1C(N)=NC(N)=NC1(C)C`, the inhibition turned out to be 3.48%.

With `COc1ccc2nccc(N/N=C/c3ccc([N+](=O)[O-])cc3)c2c1`, the inhibition was -1.64%.

`COCc1nc(-c2ccccc2)nc(N2CCN(C(=O)NC(C)C)CC2)c1Cc1ccccc1F`: the inhibition worked out at 8.3%.

As to `CCCNCc1ccc(-c2ccc(CN(CCOC)C(=O)CC3CCCC3=O)cc2)nc1` (stereo not given), the inhibition was determined as 0.55%.

As to `O=C(Nc1ccc(Cl)cc1)c1ccc(S(=O)(=O)NCC2CCN(CC3CCCCC3)CC2)cc1`, the inhibition was 2.97%.

On to `Fc1cccc(Cn2ncc3cc(Nc4ncnc5sc(C#Cc6ncc[nH]6)cc45)ccc32)c1`, for which the inhibition is -0.74%.

For `CCCOc1ccc2ccccc2c1CNCCCCCCNCc1c(OCCC)ccc2ccccc12`, the inhibition came out at 2.66%.

Regarding `CN1CCC(C(=O)N(Cc2ccc(-c3ccc(CNCCc4ccccc4)cn3)cc2)Cc2cccc(F)c2)CC1`, the inhibition worked out at 3.52%.

Consider `CC(Sc1nc(-c2ccccc2)c(-c2ccccc2)o1)C(=O)NC1CC1` (stereo not given), for which the inhibition was -2%.

For `COc1cc(C(=O)N2CCOC(CCN3CCC(Cc4ccc(F)cc4)CC3)(c3ccc(Cl)c(Cl)c3)C2)cc(OC)c1OC` (stereo not given), the inhibition was 5.79%.

`CN(CCCN(C)c1cc(NC(=O)c2cccc(F)c2)ccn1)Cc1cccc(O)c1`: the inhibition was -2.2%.

On to `CN(CCN(C)CC(O)c1ccc(Cl)c(Cl)c1)CC(O)c1ccc(Cl)c(Cl)c1` (stereo not given), for which the inhibition amounted to 11.5%.

Consider `Cc1cccc2nc(-c3cccc(-c4ccc(NC(=O)Nc5ccc(F)c(F)c5F)cc4)c3)[nH]c12`, for which the inhibition is 1.49%.

`COc1cccc(CC(=O)NC2CCN(c3ccnc4cc(Cl)ccc34)C2)c1` (stereo not given): the inhibition amounted to 0.02%.

Consider `C=C(NC(=O)C1CCCCC1)C(=O)OC`, for which the inhibition was -0.71%.

For `CC(C)=CC1C(C(=O)n2c(=N)[nH]c3ccccc32)C1(C)C` (stereo not given), the inhibition was 9.13%.

In the case of `CN(C)CCN(C)Cc1ccc(-c2cccc(-c3nc4ccccc4[nH]3)c2)cc1`, the inhibition is -0.63%.

Regarding `CC(C)C[C@H](NC(=O)OC(C)(C)C)C(=O)Nc1ccc(Cc2ccc(NC(=O)[C@H](CC(C)C)NC(=O)OC(C)(C)C)cc2)cc1`, the inhibition was 3.16%.

`COc1ccc(CN2CCC(NCc3ccc(C(F)(F)F)cc3)CC2)cc1`: the inhibition turned out to be 19.2%.

In the case of `O=C(Nc1ccc(-c2ccc(-c3nc4ccccc4[nH]3)s2)cc1)Nc1ccsc1`, the inhibition worked out at 0.72%.

As for `CCN(CC)Cc1cc(Nc2ccnc3cc(Cl)ccc23)ccc1O`, the inhibition is -1.88%.

With `CC(=O)Nc1ncc(C(=O)Nc2cccc(-c3ccc(-c4nc5cccc(C)c5[nH]4)cc3)c2)s1`, the inhibition came out at 0.14%.

On to `COc1ccc(C23Oc4cc(OC)cc(OC)c4C2(O)C2(CC3c3ccccc3)SCCCS2)cc1` (stereo not given), for which the inhibition worked out at 0.76%.

On to `CCOc1ccc(OCCCON2C(=N)N=C(N)NC2(C)C)cc1`, for which the inhibition was determined as 1.93%.

Turning to `O=C(Nc1ccc2c(c1)CCC2)c1ccc(N2CCN(c3ccncc3)CC2)cn1`, the inhibition was 11.7%.

As to `O=C(NCCCCN1CCC(c2ccc3c(c2OCCN2CCCC2)CCCC3)CC1)c1ccc(-c2ccc(C(F)(F)F)cc2)cc1`, the inhibition was 3.42%.

Turning to `Fc1ccc2[nH]c(-c3cccc(-c4ccc(CN5CCCCC5)cc4)c3)nc2c1`, the inhibition was determined as 4.18%.

For `CC(C)N1CCN(C(CN2CCN(CCCOc3ccccc3-c3ccccc3)CC2)c2ccc(F)cc2)CC1` (stereo not given), the inhibition was 6.32%.

Turning to `Cc1ccccc1C1CCN(C2CCC(NC(=O)/C=C/c3ccc(F)c(F)c3)CC2)CC1` (stereo not given), the inhibition was -1.77%.

For the molecule `COc1cc(NC(=O)c2cc3c(C)nn(-c4cccc(C(F)(F)F)c4)c3s2)cc(OC)c1OC`, the inhibition is 0.22%.

Consider `O=C1OC(c2ccccc2)(c2ccccc2)CN1C1CCN(Cc2ccc(O)c(Cl)c2)C1` (stereo not given), for which the inhibition was found to be 1.71%.

On to `c1ccc2c(c1)CN(Cc1cc3ccccc3[nH]1)CC1(CCN(Cc3c[nH]c4cnccc34)CC1)O2`, for which the inhibition came out at 1.1%.

Turning to `Clc1nc(Cl)c2c(ccn2Cc2ccccc2)n1`, the inhibition came out at 1.47%.

Source of the values: ChEMBL document CHEMBL3433997, “St. Jude Leishmania screening dataset” (2016).
